Assay outcomes (PubChem BioAssay)
The list is not random: actives were taken first. Their share in the collection is about 19%.
Pf growth 96h = Primary qHTS for delayed death inhibitors of the malarial parasite plastid, 96 hour incubation; P. falciparum luciferase reporter growth, 96 h; Potency, µM (top dose mostly 28.7 µM), for the others: top-dose activity change, negative = inhibition, usual class: inhibitors; hit rate 6.9% among 320,000; AID 504834, 2011; further: potency means the concentration at half of the fitted maximal effect; on the % scale 0 is the no-effect control and ±100 the full control effect
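Plates of compound plus infected erythrocytes (2% hematocrit, 0.05% parasitemia final) incubate 96 hours, 37 C, 5% CO2. Detection reagent added; reduced luminescence from the parasites' luciferase reporter flags inhibition.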
Pf growth 48h = Primary qHTS for delayed death inhibitors of the malarial parasite plastid, 48 hour incubation. P. falciparum luciferase growth in erythrocytes, 48 h. Potency, µM (doses to about 28.7 µM), for inactives: top-dose activity change, negative = inhibition, usual class: inhibitors. hit rate 5.9% among 310,000; further: potency means the concentration at half of the fitted maximal effect; on the % scale 0 is the no-effect control and ±100 the full control effect
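Luminescence readout; reporter = integrated firefly luciferase in P. falciparum. RBC culture at 2% hematocrit, 0.1% parasitemia final, 37 C/5% CO2; decreased signal taken as growth inhibition.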
Shiga toxin inh = A qHTS for Small Molecule Inhibitors of Shiga Toxin. Vero cells, Shiga toxin protein synthesis inhibition reporter. hit rate 9.2% among 290,000. inhibition, % at 38.7 µM; in the data active means inhibition mostly above about 28%, no sharp cut-off; inactive means mostly below about 43%; further: 0% is about no effect
SARS PLpro yeast = qHTS of Yeast-based Assay for SARS-CoV PLP. S. cerevisiae expressing SARS-CoV PLpro, growth rescue. Potency, µM (series often up to 32.9 µM), inactives show at the highest dose activity, positive = growth rescue, usual class: activators. hit rate 0.19% among 330,000. AID 485353, 2010; calls by dose curve; further: potency means the concentration at half of the fitted maximal effect; 0% is about no effect; nearly all actives have a fitted effect of over 55% in size
CHX counter = Cycloheximide Counterscreen for Small Molecule Inhibitors of Shiga Toxin | cell reporter, cycloheximide protein synthesis inhibition counterscreen | max response, % | hit rate 12% among 300,000 | AID 2314, 2010; in the data active means max response mostly above about 13%, no sharp cut-off; inactive means mostly below about 14%; further: read at 38.3 µM for the half of the compounds with a filed dose; 0% is about no effect
AMA1 RON2 block = qHTS for Inhibitors of AMA1-RON; Towards Development of Antimalarial Drug Lead: Primary Screen | hit rate 0.2% among 360,000 | AID 720542, 2013 | AlphaScreen AMA1-biotinylated RON2 peptide binding | Potency, µM (doses to about 58.2 µM), inactives show at the highest dose activity change, negative = inhibition, usual class: inhibitors | Plasmodium falciparum AMA1 (3D7) - RON2 peptide interaction;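 further: potency means the concentration at half of the fitted maximal effect; 0% = vehicle wells and -100% = peptide control; nearly all actives have a fitted effect of over 45% in size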
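AMA1 (3D7) with his tag at 25 nM final met compounds first, then biotinylated RON2 peptide at 25 nM; detection used donor plus acceptor beads, 10 µg/mL apiece, read by AlphaScreen after 30 min at room temperature.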
An asterisk follows results filed as active; ? = inconclusive; / = no result given; ! = not active in a repeat; [ ] = another dose, or the depositor's remark. Unless noted, the call rests on the fitted dose curve; in most records, active means well fitted curve in the direction sought with a large enough effect; inconclusive means small, poorly fitted or top-dose-only effect, or another doubt; inactive means no such curve, though single readings can be large; an effect the other way counts as inactive or inconclusive.

SMILES	Pf growth 96h	Pf growth 48h	Shiga toxin inh	SARS PLpro yeast	CHX counter	AMA1 RON2 block
COc1ccc(/C=C2/N=C3CCCCCN3C2=O)cc1	-8%	5%	75*	-1%	30*	-13%
COc1ccc(/C(O)=C2/C(=O)C(=O)N(CCN3CCOCC3)C2c2ccccn2)cc1 (centres undefined)	?	40%	54*	8%	33*	0%
Cc1cccn2c(=O)c(C=O)c(N3CCN(c4ccc(F)cc4)CC3)nc12	-3%[5.75 µM]	37%	-5	1%	5	-4%
O=C(CSc1nc2ccccc2s1)Nc1ccc2c(c1)oc1ccccc12	49%	0%	-16	24%	7	-4%
CCn1c(O)c(/C=C2\C=Nc3ccccc32)sc1=O	7.4µM*	82%	78*	-8%	34*	-7%
COc1ccccc1NC(=O)Nc1ccnn1C1CCN(C(=O)C2CCOC2)CC1 (centres undefined)	/	/	/	/	/	-2%
Cc1ccc(C)c(-n2c(SCC(=O)NC(C(=O)O)C(C)C)nnc2-c2cccc(Cl)c2)c1 (centres undefined)	?	?	3	0%	-2	-1%
O=C(c1ccc([N+](=O)[O-])cc1)N1CCC(n2nnc3cc(F)ccc32)CC1	-17%	66%	17	-1%	4	-4%
CN(C)S(=O)(=O)c1cccc(NC(=O)c2sccc2-c2ccccc2)c1	?	?	-6	2%	5	3%
CC[C@@H]1[C@H]2CCCC(=O)N3CC[C@@H](C[C@@H]1Nc1ccccc1)[C@@H]23	0%	?	-7	0%	2	-8%
COc1ccc(/C(C)=N/NC(=O)CNC(=O)c2cccnc2)cc1OC	-25%	14%	-6	2%	-1	37%
COc1ccc(NC(=O)N(C)C[C@H]2OCCCC[C@@H](C)Oc3ccc(NC(=O)c4ccccc4)cc3C(=O)N([C@H](C)CO)C[C@@H]2C)cc1	/	/	/	/	/	0%
CCN1C(=O)[C@H]2[C@@H](c3ccc(-c4cc(C(C)=O)cs4)cc3)N3CCC[C@@]3(C(=O)OC)[C@H]2C1=O	?	?	/	-5%	/	0%
COc1ccc2oc(=N)c(C(=O)Nc3ccc(F)cc3)cc2c1	?	6%	14	1%	-3	3%
O=C(CNC(=O)COc1ccccc1)NCc1ccccc1F	6%	1%	-17	7%	8	-6%[11.6 µM]
COC(=O)c1cc2ccccc2oc1=O	/	0%	6	2%	14	-8%
CCN(CC)Cc1c(-c2ccccc2)[nH]c2ccc(C)cc2c1=O	?	/	35*	24%	29*	8%
O=C(c1cc(C2CCCCN2C(=O)OCCF)on1)N1CCOCC1 (centres undefined)	/	/	/	/	/	8%
CCCCC1CCC(C(=O)Nc2ccccc2N2CCOCC2)CC1 (centres undefined)	?	15µM*	/	-2%	/	2%
COCc1ccc(C(=O)NC2CCCc3c2cnn3-c2cc(C)cc(C)c2)s1 (centres undefined)	7.4µM*	?	27*	-17%	12	8%
S=C(NCCc1ccccc1)N/N=C/c1ccccc1Cl	207%	18%	-10	24%	11*	-9%[2.32 µM]
NC(=O)c1ccccc1NC(=O)c1ccccc1Cl	?	3%	44	0%	11	-8%
Cc1cccc(-n2ncc3c(N(CCO)CCO)ncnc32)c1	162%	185%	65*	4%	27*	-2%
COc1ccc2c(c1)N(C)C(=O)CC(c1ccccc1)=N2	/	13%	23	-1%	-2	-2%
CCOC(=O)Nc1ccc2c(c1)ncn2C1CCCCC1	-7%	-22%	82*	-6%	27*	-12%
SMILES	Pf growth 96h	Pf growth 48h	Shiga toxin inh	SARS PLpro yeast	CHX counter	AMA1 RON2 block
CN1CCN(C(=O)c2cc3cc(Cl)ccc3[nH]2)CC1	10µM*	-11%	28	4%	12*!	8%
CCOc1ccc(NC(=O)CSc2nc(=O)n(CCCN3CCOCC3)c3c2CCC3)cc1	1%	?	/	-18%	/	13%
C[C@@H]1CN([C@H](C)CO)C(=O)CCCn2cc(nn2)CO[C@H]1CN(C)S(=O)(=O)c1ccc2ccccc2c1	/	/	/	/	/	1%
O=C(CP(=O)(c1ccccc1)c1ccccc1)Nc1nc2ccccc2s1	?	15%	2	0%	2	-4%
Cc1ccc(S(=O)(=O)n2nnc3ccccc32)c(C)c1C	-1%	-20%	39	0%	-2	-13%
O=S(=O)(c1ccccc1)N1c2cc(Cl)ccc2Oc2nc3ccccc3nc21	?	?	94*	-17%	65*	-11%
Cc1ccc2c(c1)c1c3n2CCN(C(=O)CCl)C3CCC1 (centres undefined)	?	?	24	7%	9.8*	-5%
CC(C)c1ccc(C2NC(=S)NC3=C2C(=O)CC(C)(C)C3)cc1 (centres undefined)	0%	23%	-10	-27%	-1	15%[2.32 µM]
CCc1nnc(NC(=O)c2ncc(Cl)c(Cl)c2Cl)s1	30%	4%	22	-2%	14	36%
COC(=O)c1cc(C(=O)OCC(=O)NC(=O)c2ccccc2)cc([N+](=O)[O-])c1	16%	?	/	-1%	/	-7%
CCN(CC)CCNC1=CC(=O)OC12CCCCC2	15µM*	11%	-8	9%	-2	-3%
CC(NC(=O)CCNS(=O)(=O)c1cccc2nsnc12)c1ccccc1 (centres undefined)	2.9µM*	7%	24	2%	-3	5%
CC(=O)Nc1sc2c(c1C(c1ccccn1)N1CCCC1)CCCC2 (centres undefined)	10µM*	9.3µM*	3	-4%	18	66%
O=C(N/N=C/c1cc(Br)ccc1O)c1cccc(N2CCCC2=O)c1	?	?	26	28%	0	73%
O=C(Nc1nc2ccc(F)cc2s1)c1ccc([N+](=O)[O-])o1	/	/	/	/	/	2%
CCN(CC)C(=S)SCC(=O)c1ccc(Br)cc1	8%	61%	167*	-59%	107*	7%
CCC(C)(C)C1CCC2(CC1)NC(=O)N(CC(=O)NCCc1ccc(OC)c(OC)c1)C2=O (centres undefined)	?	12µM*	/	-8%	/	-8%
Cn1cnc(S(=O)(=O)Nc2ccccc2C(=O)NCC2CC2)c1	39%	4.7µM*	-6	-1%	-1	-14%
Cc1ccc(-n2cc(CN3CCC(O)(c4ccccn4)CC3)c(-c3ccc(F)cc3)n2)cc1	2.3µM*	4.7µM*	21	-1%	1	-4%
CCOc1cccc(-c2nc3cc(C)ccc3o2)c1	?	231%	63	4%	31*	33%
